Where “and” joins values, the source holds several entries; their conditions need not be identical. Equal entries are not always repeated.
test system: Plasmodium falciparum; assay: GSK_TCMDC: Inhibition of Plasmodium falciparum Dd2 in whole red blood cells, using parasite LDH activity as an index of growth. Test compounds present at 2uM; type: functional

| Compound | Inhibition |
| --- | --- |
| CC(Cc1ccc(OCCCCOc2ccccc2)cc1)NCCCc1nc2ccccc2[nH]1 (configuration not stated) | 67% |
| CCN(CC)CCN1C(=O)C(O)(c2ccccc2Cl)c2c1cc(C(N)=O)cc2C(F)(F)F.Cl (configuration not stated) | 86% |
| Cn1c(C2CC3CCC(C2)N3CC2CCC(NC(=O)/C=C/c3ccc(Cl)c(Cl)c3)CC2)nc2ccccc21 (configuration not stated) | 51% |
| CO/C(=C\C=C\c1cc2cc(Cl)c(Cl)cc2[nH]1)C(=O)N[C@H]1CN2CCC1CC2 | 36% |
| CCC(C)CN1CCC(N(C)c2cc(NC(=O)c3ccc(F)cc3)ccn2)CC1.O=C(O)C(F)(F)F (configuration not stated) | 32% |
| O=C(/C=C/c1ccc(Cl)c(Cl)c1)N1CCC(CN2CCC(c3c(-c4ccccc4)[nH]c4ccccc34)CC2)CC1 | 99% |
| O=C(/C=C/c1cccc(Cl)c1)NC1CCC(CN2CCC(c3c[nH]c4ccccc34)CC2)CC1 (configuration not stated) | 82% and 55% |
| COC(=O)CN(C(=O)/C=C/c1ccc(Cl)c(Cl)c1)C1CCC(CN2CCC(c3c[nH]c4ccccc34)CC2)CC1 (configuration not stated) | 69% |
| CC[C@H]1CN2CC[C@H]1C[C@@H]2[C@@H](O)c1ccnc2ccc(OC)cc12.Cl | 95% |
| CC(Cc1ccc(OCCCCOc2ccccc2)cc1)NCCCn1ccnc1 (configuration not stated) | 100% |
| CC(C)CNCc1ccc(-c2ccc(CN(C(=O)Nc3ccccc3)C3CCN(Cc4ccccc4)CC3)cc2)cc1.O=C(O)C(F)(F)F | 61% |
| Cc1ccc2[nH]cc(C3CCN(CC4CCC(NC(=O)/C=C/c5ccc(Cl)c(Cl)c5)CC4)CC3)c2c1 (configuration not stated) | 86% and 46% |
